Reference: paper PMC5540273 (PLoS ONE, 2017)
Where two headings read alike, the source gives them in different places.

Key:
Conditions in all cases: n = 1
CHEK2 = test system: CHEK2
CIT = test system: CIT
CLK1 = test system: CLK1
CLK2 = test system: CLK2
CLK3 = test system: CLK3
CLK4 = test system: CLK4
CSF1R-autoinhibited = test system: CSF1R-autoinhibited
CSF1R = test system: CSF1R
CSK = test system: CSK
CSNK1A1L = test system: CSNK1A1L
[1] = concentration: 1 μM, replicates: in singlicate
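Further: KINOMEscan kinase panel screen.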

Row | Compound | %Inh (CHEK2; [1]) [%] | %Inh (CIT; [1]) [%] | %Inh (CLK1; [1]) [%] | %Inh (CLK2; [1]) [%] | %Inh (CLK3; [1]) [%] | %Inh (CLK4; [1]) [%] | %Inh (CSF1R-autoinhibited; [1]) [%] | %Inh (CSF1R; [1]) [%] | %Inh (CSK; [1]) [%] | %Inh (CSNK1A1L; [1]) [%] | %Inh (CHEK2; 1 µM) [%] | %Inh (CIT; 1 µM) [%] | %Inh (CLK1; 1 µM) [%] | %Inh (CLK2; 1 µM) [%] | %Inh (CLK3; 1 µM) [%] | %Inh (CLK4; 1 µM) [%] | %Inh (CSF1R-autoinhibited; 1 µM) [%] | %Inh (CSF1R; 1 µM) [%] | %Inh (CSK; 1 µM) [%] | %Inh (CSNK1A1L; 1 µM) [%]
1 | COC(=O)c1c(-c2ccccc2)c2cc(C(=O)O)ccc2c(=O)n1Cc1ccccc1 | 13 | 2 | 0 | 13 | 0 | 0 | 0 | 50 | 8 | 0 | – | – | – | – | – | – | – | – | – | –
2 | CC1=C(C(=O)Nc2cc3cn[nH]c3cc2F)C(c2ccc(C(F)(F)F)cc2)CC(=O)N1 (centres unmarked) [GSK429286] | 0 | 5 | 14 | 0 | 37 | 0 | 0 | 7 | 0 | 7 | – | – | – | – | – | – | – | – | – | –
3 | Cc1csc(-c2nc(Nc3ccncc3)c3ccccc3n2)n1 [GW869640] | 15 | 61 | 15 | 19 | 35 | 8 | 28 | 0 | 3 | 10 | – | – | – | – | – | – | – | – | – | –
4 | CS(=O)(=O)c1ccc(-c2nc3n(c2-c2ccncc2)CCC3)cc1 [SKF-105942] | 0 | 4 | 11 | 0 | 0 | 0 | 0 | 0 | 100 | 2 | – | – | – | – | – | – | – | – | – | –
5 | COc1ccc2nc(-c3cccc(C)n3)nc(Nc3ccncc3)c2c1 [GSK204919] | 0 | 73 | 18 | 0 | 2 | 26 | 0 | 3 | 0 | 5 | – | – | – | – | – | – | – | – | – | –
6 | O=C(Nc1n[nH]c2cc(-c3cccc(F)c3F)ccc12)C1CC1 [SB-733894] | 0 | 6 | 0 | 13 | 0 | 0 | 0 | 7 | 0 | 0 | – | – | – | – | – | – | – | – | – | –
7 | COC(=O)c1c(-c2ccccc2)c2cc(OC)ccc2c(=O)n1Cc1ccccc1 | 15 | 6 | 0 | 4 | 0 | 5 | 20 | 51 | 0 | 4 | – | – | – | – | – | – | – | – | – | –
8 | Cl.O=C(Nc1cccc(-c2nn3ncccc3c2-c2ccnc(Nc3cccnc3)n2)c1)c1c(F)cccc1F [GSK312879] | 0 | 30 | 19 | 3 | 0 | 12 | 0 | 17 | 18 | 4 | – | – | – | – | – | – | – | – | – | –
9 | Cc1cc(N2Cc3ccccc3C2)nc(Nc2ccc(S(=O)(=O)N3CCOCC3)cc2)n1.Cl [GSK1669917] | 0 | 0 | 9 | 0 | 1 | 11 | 0 | 4 | 0 | 0 | – | – | – | – | – | – | – | – | – | –
10 | O=S(=O)(c1ccc(-c2ccnc3[nH]ccc23)cc1)N1CCCC1 [GSK846226] | 15 | 36 | 63 | 45 | 57 | 41 | 0 | 17 | 10 | 2 | – | – | – | – | – | – | – | – | – | –
11 | Fc1cc(Cl)ccc1Nc1ccnc2cc(I)ccc12 [GW551191] | 0 | 37 | 27 | 0 | 5 | 5 | 0 | 0 | 0 | 0 | – | – | – | – | – | – | – | – | – | –
12 | CN(C)CCN(C)C(=O)c1cc(-c2ccncc2)c(-c2ccc(Cl)c(O)c2)o1.Cl.Cl [SB-710397] | 12 | 21 | 18 | 0 | 9 | 25 | 0 | 3 | 0 | 20 | – | – | – | – | – | – | – | – | – | –
13 | Cn1ccc2ncnc(Oc3cccc(C(=O)Nc4ccccc4)c3)c21 | 0 | 8 | 9 | 0 | 0 | 18 | 9 | 6 | 14 | 2 | – | – | – | – | – | – | – | – | – | –
14 | O=C(Nc1ccc2c(c1)OCO2)NC1CCN(c2ccnc(Nc3ccc(F)cc3)n2)C1 (centres unmarked) [GSK1379724] | 0 | 23 | 10 | 0 | 0 | 6 | 0 | 0 | 1 | 2 | – | – | – | – | – | – | – | – | – | –
15 | Cn1cncc1-c1ccc2ncnc(Nc3ccc(OCc4ccccc4)cc3)c2c1 [GW320571] | 0 | 6 | 23 | 57 | 100 | 32 | 0 | 0 | 0 | 22 | – | – | – | – | – | – | – | – | – | –
16 | COc1ccccc1CNC(=O)c1cc(C(=O)c2ccccc2C)c[nH]1 [GSK364507] | 0 | 9 | 17 | 0 | 0 | 9 | 0 | 11 | 0 | 20 | – | – | – | – | – | – | – | – | – | –
17 | Cc1cccc(-c2nc(Nc3cccc(C(N)=O)c3)c3ccccc3n2)n1 [GW876019] | 0 | 45 | 18 | 6 | 14 | 0 | 0 | 0 | 0 | 3 | – | – | – | – | – | – | – | – | – | –
18 | Cn1ccc2ncnc(Oc3ccc(Nc4nc5ccccc5[nH]4)cc3)c21 | 23 | 8 | 0 | 12 | 0 | 0 | 0 | 17 | 0 | 8 | – | – | – | – | – | – | – | – | – | –

Row | Compound | %Inh (CHEK2; [1]) [%] | %Inh (CIT; [1]) [%] | %Inh (CLK1; [1]) [%] | %Inh (CLK2; [1]) [%] | %Inh (CLK3; [1]) [%] | %Inh (CLK4; [1]) [%] | %Inh (CSF1R-autoinhibited; [1]) [%] | %Inh (CSF1R; [1]) [%] | %Inh (CSK; [1]) [%] | %Inh (CSNK1A1L; [1]) [%] | %Inh (CHEK2; 1 µM) [%] | %Inh (CIT; 1 µM) [%] | %Inh (CLK1; 1 µM) [%] | %Inh (CLK2; 1 µM) [%] | %Inh (CLK3; 1 µM) [%] | %Inh (CLK4; 1 µM) [%] | %Inh (CSF1R-autoinhibited; 1 µM) [%] | %Inh (CSF1R; 1 µM) [%] | %Inh (CSK; 1 µM) [%] | %Inh (CSNK1A1L; 1 µM) [%]
19 | Cc1nnc(-c2ccc3occ(-c4ccc(S(C)=O)cc4)c3c2)[nH]1 (centres unmarked) | 10 | 0 | 0 | 22 | 0 | 29 | 8 | 5 | 0 | 26 | – | – | – | – | – | – | – | – | – | –
20 | O=C(Nc1n[nH]c2nc(-c3nccs3)c(Br)cc12)C1CCCC1 [SB-742609] | 0 | 36 | 22 | 0 | 4 | 0 | 0 | 3 | 0 | 6 | – | – | – | – | – | – | – | – | – | –
21 | O=C1NC(=O)C(N2CCc3ccccc32)=C1c1ccccc1Cl [SB-373598] | 0 | 29 | 12 | 45 | 0 | 19 | 0 | 4 | 46 | 15 | – | – | – | – | – | – | – | – | – | –
22 | COc1cc2nccc(Nc3ccc(NC(=O)c4ccc(C)cc4)c(O)c3)c2cc1OC.Cl [GW440132] | 11 | 11 | 37 | 0 | 87 | 14 | 15 | 18 | 0 | 9 | – | – | – | – | – | – | – | – | – | –
23 | Fc1cc(Cl)ccc1Nc1ccnc2cc(-c3ccc(CN4CCCCC4)o3)ccc12 [GW560116] | 35 | 63 | 11 | 0 | 0 | 27 | 0 | 20 | 0 | 1 | – | – | – | – | – | – | – | – | – | –
24 | O=C(Nc1ccccc1)Nc1cccc(Oc2ccc3nccn3n2)c1 | 1 | 100 | 6 | 0 | 0 | 0 | 0 | 99.6 | 0 | 59 | – | – | – | – | – | – | – | – | – | –
25 | CCCc1ccc(S(=O)(=O)NC2CCN(c3ccnc(Nc4ccc(F)cc4)n3)C2)cc1 (centres unmarked) [GSK1379715] | 0 | 0 | 12 | 0 | 10 | 0 | 0 | 0 | 0 | 0 | – | – | – | – | – | – | – | – | – | –
26 | Cc1cc(-c2ccc3c(c2)CC[C@@H](N[C@@H](C)c2ccccc2)C3)cnc1N.Cl [GW412617] | 6 | 24 | 13 | 0 | 0 | 10 | 0 | 27 | 0 | 21 | – | – | – | – | – | – | – | – | – | –
27 | Cc1ccc(NC(=O)Nc2cc(C(C)(C)C)nn2-c2ccccc2)cc1 [GSK1014915] | 0 | 29 | 33 | 0 | 14 | 15 | 0 | 30 | 0 | 9 | – | – | – | – | – | – | – | – | – | –
28 | Cc1ccc(NC(=O)Nc2cccc(Cl)c2)cc1-c1ccc(C(=O)Nc2ccncc2)cc1 [GSK1398468] | 0 | 86 | 30 | 0 | 12 | 5 | 12 | 78 | 0 | 15 | – | – | – | – | – | – | – | – | – | –
29 | CCn1c(-c2ccccn2)nc2cnccc21 [SB-736398] | 0 | 20 | 3 | 0 | 0 | 4 | 4 | 42 | 0 | 0 | – | – | – | – | – | – | – | – | – | –
30 | Cl.Oc1ccc(-c2nc(-c3ccccc3)[nH]c2-c2ccncc2)cc1 [SB-428218] | 0 | 0 | 0 | 6 | 0 | 0 | 55 | 10 | 0 | 11 | – | – | – | – | – | – | – | – | – | –
31 | O=C(O)COc1ncnc2cc(-c3ccc4[nH]ncc4c3)sc12 | 1 | 8 | 76 | 43 | 0 | 79 | 0 | 0 | 0 | 0 | – | – | – | – | – | – | – | – | – | –
32 | CC(C)(C)c1ccc(C(=O)Nc2cn3cc(-c4cccnc4)ccc3n2)cc1 | 6 | 28 | 84 | 41 | 32 | 74 | 10 | 30 | 13 | 15 | – | – | – | – | – | – | – | – | – | –
33 | COc1ccc(CNC(=O)NC2CCN(c3ccnc(Nc4cc(OC)c(OC)c(OC)c4)n3)C2)cc1 (centres unmarked) [GSK1379748] | 47 | 20 | 11 | 0 | 0 | 0 | 17 | 13 | 0 | 0 | – | – | – | – | – | – | – | – | – | –
34 | Cc1c(O)cccc1Nc1ccnc2ccc(C(F)(F)F)cc12.Cl [GW466413] | 0 | 42 | 22 | 14 | 0 | 38 | 0 | 0 | 0 | 3 | – | – | – | – | – | – | – | – | – | –
35 | Cc1ccc(NC(=O)Nc2cccc(C(F)(F)F)c2)cc1 [GSK955403] | – | – | – | – | – | – | – | – | – | – | 0 | 29 | 3 | 36 | 0 | 0 | 0 | 0 | 28 | 0
